From PubChem BioAssay
NTMT1 inh: NTMT1 methyltransferase inhibition; Q9BV86; NTMT1 MTase-Glo SAH luminescence, purified enzyme; Potency, µM (series often up to 114 µM), without a hit: at the highest dose activity change, negative = inhibition, actives largely listed as inhibitors; hit rate 2.5% among 59,000;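 also: potency is read from the fitted curve at half-maximal effect; plate controls were DMSO vehicle for no effect and no enzyme for full effect; nearly all actives have a fitted effect of over 65% in size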
Target sequence (Q9BV86 whole entry, looked up): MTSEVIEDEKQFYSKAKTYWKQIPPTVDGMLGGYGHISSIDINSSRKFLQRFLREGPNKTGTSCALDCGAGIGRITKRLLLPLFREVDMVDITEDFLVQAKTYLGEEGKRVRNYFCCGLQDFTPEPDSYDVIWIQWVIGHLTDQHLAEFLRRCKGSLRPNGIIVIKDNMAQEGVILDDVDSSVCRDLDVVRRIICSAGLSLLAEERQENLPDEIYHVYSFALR
FH mod: Identification of activators of human fumarate hydratase by quantitative high-throughput screening; Fumarate hydratase, mitochondrial (Homo sapiens), P07954; FH coupled MDH/diaphorase resazurin fluorescence, 15 min; Potency, µM (titrated, usually from 79.9 µM), inactives show at the top dose activity change, negative = inhibition, hits mostly inhibitors; hit rate 0.22% among 54,000; also: potency is read from the fitted curve at half-maximal effect; % is scaled to controls: 0 for no effect and ±100 for the full control effect; the screen sought activators but most active calls are inhibition curves; nearly all actives have a fitted effect of over 45% in size
DRV1 agonist: activates human resolvin D1 receptor GPR32 | O75388 | CHO-K1 GPR32 beta-arrestin PathHunter luminescence, 90 min; zero percent set by DMSO-only wells | activation, % at 76.9 µM | hit rate 2.5% among 48,000;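 active = activation of at least 60% and not above a set upper limit, about 1 call in 100 departs from these limits; inconclusive = activation of 40% to 60%, or above that upper limit; inactive = activation under 40%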; also: 0% is about no effect
Target sequence (O75388 whole entry, looked up): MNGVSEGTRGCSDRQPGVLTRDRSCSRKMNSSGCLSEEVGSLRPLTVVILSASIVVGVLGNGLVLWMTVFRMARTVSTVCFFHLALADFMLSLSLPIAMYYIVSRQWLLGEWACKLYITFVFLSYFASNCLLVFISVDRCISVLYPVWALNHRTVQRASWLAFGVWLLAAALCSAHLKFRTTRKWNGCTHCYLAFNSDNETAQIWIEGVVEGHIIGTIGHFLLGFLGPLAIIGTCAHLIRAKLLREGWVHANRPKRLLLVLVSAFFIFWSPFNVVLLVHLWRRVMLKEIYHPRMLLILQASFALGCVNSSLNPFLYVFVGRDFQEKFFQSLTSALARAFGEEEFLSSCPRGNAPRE
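Using DMSO wells as EC0, agonist-induced signal was taken as chemiluminescence from beta-Gal reconstituted upon beta-arrestin recruitment to GPR32 in CHO-K1 cells after 90 min compound treatment.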
SKOV3 invasion: blocks SKOV3ip1 adhesion and invasion in omental model; SKOV3ip1-GFP adhesion/invasion on 3D omental model, fluorescence; Potency, µM (series often up to 45.8 µM), for the others: at the highest dose activity change, negative = inhibition, actives largely listed as inhibitors; hit rate 0.1% among 46,000; AID 1963576;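 also: potency is read from the fitted curve at half-maximal effect; plate controls were DMSO wells for no effect and tomatine positive control wells for full effect; nearly all actives have a fitted effect of over 65% in size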
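Primary human omental fibroblast/mesothelial 3D culture pre-formed 48 h. SKOV3ip1-GFP cells added with compounds (0.36-46 umol/L), incubated 2 h RT/16 h 37 C, fixed; GFP cells quantified at 488/509 nm.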
An asterisk follows results filed as active; i = inactive; ? = inconclusive; · = not tested or not shown; ! = repeats disagree; [ ] = another dose, or the depositor's remark. Sampled rows, rich in hits. Any-hit rate of the full collection: about 3.8%. Unless noted, calls follow the shape of the dose curve; as a rule, active = well fitted curve in the direction sought with a large enough effect; inconclusive = small, poorly fitted or top-dose-only effect, or another doubt; inactive = no such curve, though single readings can be large; an effect the other way counts as inactive or inconclusive.

SMILES	NTMT1 inh	FH mod	DRV1 agonist	SKOV3 invasion
Cc1cc(NC(=O)CCNS(=O)(=O)c2ccc3c(c2)CCCC(=O)N3)ccc1Br	-0.5%	-13.7%	100.4*	6.3%
CC(C)(C)OC(=O)NCc1nnc(-c2cc3ccccc3[nH]2)s1	11.3%	·	·	·
CCS(=O)(=O)c1cccc(-c2cc(C(=O)NC3CCN(C)CC3)c(C)c3[nH]c4ncc(C)cc4c23)c1	28.2µM*!	-19.8%	·	?
COc1ncc(-c2ccc3c(Nc4cc(Oc5cc(F)cc(F)c5)cc(C(=O)O)c4)c(S(=O)(=O)NC4CC4)cnc3c2)c(OC)n1	11.2µM*!	-1.2%	·	·
Cc1ccc(-c2cc(C(F)(F)F)n3nc(-c4cccc(Br)c4)cc3n2)cc1	-14.6%	3.9%	8.7	-10.7%
CC(C)c1ccc(NC(=O)C2CCCN(S(=O)(=O)c3cccc4nonc34)C2)cc1 (stereo not drawn)	8.8%	4.5%	17.0	i
Cc1c(-c2cccc(NC(=O)Nc3ccccc3)c2)nc2ncccn12	-7.2%	-9.5%	95.9*	-26.0%
O=C(NCCCNc1nc(Nc2cccc(NC(=O)N3CCCC3)c2)ncc1I)c1cccs1	39.8µM*	-26.5%	·	-0.7%
COc1cc(C2c3c(-c4ccc(C)cc4)n[nH]c3C(=O)N2c2ccc(F)cc2)ccc1O (stereo not drawn)	-1.0%	?	104.2*	11.7%
Cc1nc2nncn2c(N2CCN(c3ccccc3)CC2)c1C	7.6%	-7.7%	-5.9	-3.9%
CCCCN(CCCC)C1=C(C(=O)c2ccccc2)N(CC)S(=O)(=O)c2ccccc21	10.9%	9.1%	-72.7	9.9%
CN(Cc1ccc(C(C)(C)C)cc1)Cc1cccc2ccccc12	13.1%[57.5 µM]	1.1%[53.3 µM]	68.1*	·
CSc1ccc(/C=C/c2nc3ccccc3n2S(=O)(=O)c2ccc(F)c(C)c2)cc1	15.8µM*	-20.2%	23.4	-0.5%
CCN(CC)CCNC(=O)c1ccc(-c2nc(CN3CCc4ccccc43)c(C)o2)cc1	-13.9%	-5.9%	97.3*	i
Cc1c(C)n(Cc2ccccc2)c2ccc(C(=O)OCCN(C)C)cc12	5.62µM*	-7.6%[53.3 µM]	5.2	·
Cc1c(P(=O)(c2ccccc2)c2ccccc2)c2ccccc2n1C	79.4µM*	·	·	·
O=C1CCCC2=C1C(c1[nH]ncc1Cl)N=C(Nc1ccccn1)N2 (stereo not drawn)	9.5%[57.5 µM]	·	·	·
COc1ccc(CC(=O)NCCc2csc(-c3cccc(F)c3)n2)cc1OC	-0.3%	-8.1%	27.7	0.6%
Nc1nnc(-c2cccc3ccccc23)o1	1.2%	·	·	·
CN1CCN(c2ccc(NC(=O)c3cccs3)cn2)CC1	2.7%[57.5 µM]	·	·	·
COc1ccc(Cl)cc1NC(=O)Cc1ccc(NC(=O)N2CCCCc3ccccc32)cc1	-5.0%	5.0%	3.6	i
O=C(NCCc1csc(-c2ccc(F)cc2)n1)c1ccco1	-25.6%	5.2%	109.1*	-6.4%
O=C(COc1ccccc1)NCCc1csc(-c2ccc(F)cc2)n1	-2.8%	-13.4%	120.1*	-6.5%
Cc1ccc(C)c(CN2C(=O)C(O)(c3c[nH]c4ccccc34)c3ccccc32)c1 (stereo not drawn)	16.6%	?	84.3*	i
COc1ccc(-c2c3c(nc4sc(C(=O)Nc5ccc(F)cc5)c(N)c24)CC(C)(C)CC3=O)cc1	7.4%	-19.1%	6.8	-0.6%
SMILES	NTMT1 inh	FH mod	DRV1 agonist	SKOV3 invasion
Cc1ccc(Cn2c(CO)cnc2SCc2cccc(F)c2)cc1	-17.8%	-10.6%	22.4	65.7%
CC1=C(C(=O)OCC2CCCCC2)C(c2cccc(Cl)c2Cl)CC(=O)N1 (stereo not drawn)	8.4%	6.1%	13.4	50.5%
O=C1NC(=O)C(c2c[nH]c3ccccc23)=C1c1c[nH]c2ccccc12	11.2µM*	-24.8%	·	·
Oc1ccc(Cl)cc1Cc1cc(Cl)ccc1O	?	?	69.0*	·
CCOc1ccc(CCNC(=O)Cn2c(-c3cccs3)cc3cc(F)ccc32)cc1OCC	24.0%	-9.5%	112.0*	7.7%
CC(C)N(CCCNC(=O)Cn1ncc2c([nH]c3ccccc32)c1=O)Cc1ccccc1	-14.9%	1.5%	-0.7	i
O=c1c(O)c(-c2ccc(O)c(O)c2)oc2cc(O)ccc12	50.1µM*!	27.3µM*![activator]	·	-4.6%
CCc1ccc(NC(=O)Cn2c(=O)n(-c3ccccc3C)c(=O)c3c2c2cc(OC)ccc2n3C)cc1	5.6%	-18.5%	-6.5	2.0%
CCOc1ccc(CCNC(C)=O)cc1OCC	50.1µM*	·	·	·
CCOC(=O)c1c(C)[nH]c(C)c1S(=O)(=O)N1CCC(C(=O)N2CCN(c3ccc(Cl)cc3)CC2)CC1	?	-8.3%	-4.1	i
O=C1CCCC2=C1C(c1[nH]ncc1Cl)NC(=NCc1ccncc1)N2 (stereo not drawn)	6.7%	·	·	·
CC(C)N(Cc1ccccc1)C(=O)Cn1ncc2c([nH]c3ccccc32)c1=O	-4.8%	-7.3%	21.1	14.4%
CCOc1ccc(S(=O)(=O)Nc2ccc3oc(C)c(C(=O)OC(C)C)c3c2)cc1	7.4%	?	87.0*	-2.8%
COc1ccccc1CNC(=O)Cn1c(-c2cccs2)cc2cc(F)ccc21	4.8%	-10.1%	102.7*	-1.4%
O=C(O)c1cccc(-n2cccc2/C=C2/C(=O)N(Cc3ccc(F)cc3)C(=O)N2Cc2ccc(F)cc2)c1	79.4µM*	·	·	·
CCCc1cc(=O)oc2cc(C)c3c(-c4ccccc4)c(C)oc3c12	·	·	-2.2	8.7%
O=C1NC(=O)/C(=C/c2ccc3c(c2)OCO3)S1	3.0%	31.6µM*	·	·
O=C(NCc1cccc(Cl)c1)c1cc2c(s1)-c1ccccc1OC2	-8.6%	-40.8%	-9.6	i
CC1=C(c2ccc(C(C)C)cc2)S(=O)(=O)N=C1N1CCC(C(=O)Nc2ccc(C)cc2)CC1	-13.3%	1.3%	?	-3.2%
C[N+](C)(C)CC[N+]1(C)Cc2c(Cl)c(Cl)c(Cl)c(Cl)c2C1	7.94µM*	-8.1%[53.3 µM]	?	·
Cc1ccc(NC(=O)c2ccc3c(c2)OCCO3)cc1NC(=O)c1ccc2nc(OCCN3CCCC3)ccc2c1	-6.3%[57.5 µM]	·	·	·
CC(C)[N+](C)(C)CC(O)COc1cccc2ccccc12 (stereo not drawn)	8.91µM*	-1.1%[53.3 µM]	5.6	·
O=C(CCCCCn1c(=O)[nH]c2ccccc2c1=O)NCc1ccc(Cl)cc1	?	-14.9%	-0.5	4.6%
O=C(Nc1ccc(Cl)cc1)Nc1ccc(Cl)c(C(F)(F)F)c1	21.7%[57.5 µM]	-22.9%[53.3 µM]	?	·
COc1ccc(CCNC(=O)C2CC(=O)N(CCc3ccccc3)C2)cc1OC (stereo not drawn)	11.1%	0.9%	1.5	i
Cc1cccc(N(C)C(=O)CCNS(=O)(=O)c2ccc3c(c2)CCN3C(=O)C2CC2)c1	6.3%	0.8%	70.7*	63.9%
CC1CCN(S(=O)(=O)c2cc(C(=O)NCCc3ccccc3)n(C)c2)CC1	-17.4%	-31.3%	-4.7	i
